The nature of assay [1]: P-glycoprotein substrates identified in KB-8-5-11 adenocarcinoma cell line, qHTS therapeutic library screen (AID 1346987). Also: nearly all actives have a fitted effect of over 65% in size. Also: potency is read from the fitted curve at half-maximal effect. Particulars: KB-8-5-11 (P-gp overexpressing) viability, CellTiter-Glo, 72 h; series mostly up to 44.5 µM. In a few lines:
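Human cervical adenocarcinoma KB-8-5-11 cells, selected in colchicine to over-express P-gp and assayed without it, were exposed for 72 h to titrated compounds. An ATP-based luminescent viability signal gave AC50.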

Assay [2] in a line: NS1 protein of Zika virus - qHTS assay to identify small molecule inhibitors in human HEK 293 cells (AID 1347053). Also: nearly all actives have a fitted effect of over 55% in size. Particulars: HEK293 ZIKV MR766 infection, NS1 TR-FRET, 24 h; series mostly up to 46.1 µM. A digest of the protocol:
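TR-FRET signal from two anti-ZIKV NS1 antibodies quantified NS1 in HEK 293 cells 24 h after MR766 infection at MOI = 0.5; compounds were added 1 h before virus. Uninfected cells and infected cells defined the NS1 normalization range.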

Assay [3] can be described thus: qHTS of pediatric cancer cell lines to identify multiple opportunities for drug repurposing: Primary screen for TC32 cells (AID 1347089). Also: nearly all actives have a fitted effect of over 60% in size. Also: potency is read from the fitted curve at half-maximal effect. Particulars: TC32 Ewing sarcoma viability, CellTiter-Glo luminescence, 48 h; series mostly up to 45.8 µM. In a few lines:
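Luminescent ATP read-out (CellTiter-Glo) of metabolically active TC32 cells after 48 h exposure. Concentration-response curves came from 11-point (MIPE, 0.78 nM–46 µM) or 8-point (NPC, 0.59 nM–46 µM) primary titrations; follow-up used 11 points.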

Several values for one entry are separate records, joined by “and”; a condition that tells them apart may be missing. Equal entries are not always repeated. Records with an inconclusive call do not appear. Entries that show only a call come without a potency. Unmarked numbers belong to inactive results. Activity calls are given as the source filed them. Calls follow the shape of the dose curve; as a rule, active = well fitted curve in the direction sought with a large enough effect; inconclusive = small, poorly fitted or top-dose-only effect, or another doubt; inactive = no such curve, though single readings can be large; an effect the other way counts as inactive or inconclusive.

As to `CC(C)[C@H](O)C(=O)N[C@@H](C)C(=O)N[C@@H]1C(=O)N(C)CCc2ccccc21`, the Potency result in assay [1], in assay [2] and in assay [3] was “inactive” throughout.
`CC(C)=CCCC(C)=CCCC(C)=CCCC(C)=CCCC(C)=CCCC(C)=CCCC(C)=CCCC(C)=CCCC(C)=CCO`: the Potency entry in assay [1] and in assay [3] was “inactive” each time.
With `OC1CCC(Nc2ncc3nc(Nc4c(F)cc(F)cc4F)n([C@@H]4CCOC4)c3n2)CC1` (some centres not stated), the Potency entry in assay [1] and in assay [3] was “inactive” throughout.
Turning to `O=S(=O)(O)c1ccc2cc(N=Nc3cc(S(=O)(=O)O)c4cccnc4c3O)ccc2c1`, the Potency entry in assay [1] and in assay [3] was “inactive” each time.
`CC[C@H](NC(=O)[C@H](C)NC)C(=O)N1C[C@@H](O)C[C@H]1Cc1c(-c2[nH]c3cc(F)ccc3c2C[C@H]2C[C@H](O)CN2C(=O)[C@H](CC)NC(=O)[C@H](C)NC)[nH]c2cc(F)ccc12`: the Potency entry in assay [1] and in assay [3] was “inactive” throughout.
Regarding `COc1c(C)c2c(c(O)c1CC=C(C)CCC(=O)OCCN1CCOCC1)C(=O)OC2`, the values for the Potency in assay [1] and in assay [3] were 7.43 µM (active) and 4.66 µM (active), respectively.
The like results for `N[C@@H](CC(=O)N1CCn2c(nnc2C(F)(F)F)C1)Cc1cc(F)c(F)cc1F` were, in that order, “inactive” and “inactive”.
The like results for `CNC(=O)c1cc(COc2nnc(Nc3ccc(Cl)cc3)c3ccoc23)ccn1` were, in that order, “inactive” and “inactive”.
Turning to `CO[C@H]1C=CO[C@@]2(C)Oc3c(C)c(O)c4c(O)c(c(C=NN5CCN(C)CC5)c(O)c4c3C2=O)NC(=O)C(C)=CC=C[C@H](C)[C@H](O)[C@@H](C)[C@@H](O)[C@@H](C)[C@H](OC(C)=O)[C@H]1C`, in assay [1], the activity change, negative = cytotoxicity was 0.164% [at 9.29 µM]. Also, the activity change, negative = cytotoxic in assay [3] was 6.56% [at 9.17 µM].
For `CCN(CC)CCCCNc1nc2cc(Cl)c(Cl)cc2nc1-c1ccc(-c2cccs2)s1`, in assay [1], the Potency is 9.35 µM (active). Further, in assay [3], the Potency result was “inactive”.
For `N#CC(c1ccnc(NCCc2cccnc2)n1)c1nc2ccccc2s1` (configuration not stated), in that order: “inactive” and “inactive”.
The like results for `O=C(CO)N1CCC(c2[nH]nc(-c3ccc(Cl)cc3)c2-c2ccncn2)CC1` were, in that order, “inactive” and “inactive”.
For `CCOC(=O)N1c2ccc(C(F)(F)F)cc2[C@@H](N(Cc2cc(C(F)(F)F)cc(C(F)(F)F)c2)C(=O)OC)C[C@H]1CC`, in that order: “inactive” and “inactive”.
Turning to `CN1N=C(N)c2cn([C@@H]3O[C@H](COP(=O)(O)O)[C@@H](O)[C@@H]3O)c3ncnc1c23`, the values for the Potency in assay [1] and in assay [3] were 0.833 µM (active) and 4.15 µM (active), respectively.
The like results for `COc1ccc(-c2cc(=O)c3c(O)cc(O[C@@H]4O[C@H](CO[C@@H]5O[C@@H](C)[C@H](O)[C@@H](O)[C@@H]5O)[C@@H](O)[C@H](O)[C@@H]4O)cc3o2)cc1O` were, in that order, “inactive” and “inactive”.
The like results for `CCNC(=O)c1noc(-c2cc(C(C)C)c(O)cc2O)c1-c1ccc(CN2CCOCC2)cc1` were, in that order, 0.0731 µM (active) and 0.165 µM (active).
The like results for `O=C1C(CCC(O)c2ccc(F)cc2)C(c2ccc(O)cc2)N1c1ccc(F)cc1` (configuration not stated) were, in that order, “inactive” and “inactive”.
As to `Cc1c(-c2cccc3c(CCCOc4cccc5ccccc45)c(C(=O)O)n(Cc4cccnc4)c23)c(COc2ccc(N3CCN([S+](=O)([O-])N(C)C)CC3)cc2)nn1C`, the Potency result in assay [1] and in assay [3] was “inactive” in each case.
Consider `CCCCn1c(=O)n(Cc2ccccc2F)c(=O)c2[nH]c(Cc3ccc(NC(C)=O)cc3)nc21`, for which the Potency entry in assay [1] and in assay [3] was “inactive” throughout.
Regarding `C[C@@H]1CCO[C@H]2Cn3cc(C(=O)NCc4ccc(F)cc4F)c(=O)c(O)c3C(=O)N12`, the Potency entry in assay [1] and in assay [3] was “inactive” in each case.
Consider `CN(C)c1ccc(-c2nc3ncc(Cl)c(N4CCN(CC(=O)Nc5nccs5)CC4)c3[nH]2)cc1`, for which the Potency result in assay [1] and in assay [3] was “inactive” each time.
As for `O=C(Nc1cccc(Cl)c1)Nc1ncc(CCNc2ncnc3ccsc23)s1`, the Potency in assay [1] was 1.16 µM (active); in assay [3] it was 0.739 µM (active).
The like results for `CC(C)C[C@@H](C(=O)N[C@H](C(=O)OC1CCCC1)c1ccccc1)[C@H](O)C(=O)NO` were, in that order, 20.9 µM (active) and “inactive”.
For `C#C[C@]1(O)CC[C@H]2[C@H]3CCc4cc(OC)ccc4[C@H]3CC[C@@]21C`, in that order: “inactive” and “inactive”.
For `FC(F)(F)c1ccc(C=Cc2nc(COc3ccc(CCCCn4ccnn4)cc3)co2)cc1`, in that order: “inactive” and 6.58 µM (active).
On to `O[C@@H](COc1cccc2ncccc12)CN1CCN(C2c3ccccc3[C@@H]3[C@H](c4ccccc42)C3(F)F)CC1` (some centres not stated), for which the Potency entry in assay [1] and in assay [3] was “inactive” each time.
Turning to `COc1nccc(-c2c(-c3ccc(F)cc3)ncn2C2CCNCC2)n1`, the Potency entry in assay [1] and in assay [3] was “inactive” in each case.
With `Nc1ccc(-c2ccc3ncc4ccc(=O)n(-c5cccc(C(F)(F)F)c5)c4c3c2)cn1`, the Potency was 1 nM (active) and 36.6 nM (active) in assay [1]; 0.0104 µM (active) in assay [3].

Source of the values: PubChem BioAssay (NCATS).
